The campaign covered roughly 16,000 compounds. About 5,100 (32%) were called active. Another 25% or so got no clear call; they are omitted. This is one part of the list. A number with no mark means an inactive call. Calls follow the shape of the dose curve; as a rule, active = well fitted curve in the direction sought with a large enough effect; inconclusive = small, poorly fitted or top-dose-only effect, or effect the other way; inactive = no such curve, though single readings can be large or run the other way.
target: Cytochrome P450 3A4 (Homo sapiens) (UniProt P08684); assay: Cytochrome panel assay with activity outcomes; details: recombinant CYP, pro-luciferin dealkylation, luminescence, p450-cyp3a4; series mostly up to 57.1 µM; activity, negative = inhibition: at the top concentration
Sequence (P08684 whole entry, looked up): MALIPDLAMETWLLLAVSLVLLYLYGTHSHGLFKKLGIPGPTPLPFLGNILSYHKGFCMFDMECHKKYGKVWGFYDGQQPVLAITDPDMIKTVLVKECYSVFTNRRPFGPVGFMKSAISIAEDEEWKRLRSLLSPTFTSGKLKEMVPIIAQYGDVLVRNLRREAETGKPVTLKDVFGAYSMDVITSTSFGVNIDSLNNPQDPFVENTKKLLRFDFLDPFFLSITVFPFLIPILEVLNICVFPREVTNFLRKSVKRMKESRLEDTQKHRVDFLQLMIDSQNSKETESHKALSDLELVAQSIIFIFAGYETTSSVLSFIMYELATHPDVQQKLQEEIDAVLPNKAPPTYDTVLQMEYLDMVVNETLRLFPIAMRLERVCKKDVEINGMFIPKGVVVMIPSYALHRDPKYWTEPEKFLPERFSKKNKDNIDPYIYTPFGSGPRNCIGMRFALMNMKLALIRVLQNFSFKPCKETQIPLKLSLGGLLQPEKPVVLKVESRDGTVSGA
% is scaled to controls: 0 for no effect and ±100 for the full control effect.

| SMILES | AC50 | activity, negative = inhibition |
| --- | --- | --- |
| O=C(NNc1nc2ccccc2s1)c1ccccc1F | – | -13.7% |
| O=C1[C@H]2[C@H]3[C@H](O)[C@H](O)C/C(=N/OCc4ccccc4)[C@H]3CC[C@@H]2C(=O)N1C[C@@H]1CCCO1 | – | -11.3% [at 11.4 µM] |
| Cc1ccc(N2C(=O)C(Cl)=C(NCc3ccccc3)C2=O)c(C)c1 | – | -82.7% |
| O=C(c1cccc(F)c1)N1CCC[C@@]2(CCN(Cc3ccncc3)C2)C1 | 3.16 µM (active) | – |
| C[C@@]12CC[C@@H]3c4ccc(O)cc4CC[C@H]3[C@H]1C[C@@H](O)[C@H]2O | – | -7.48% [at 25.6 µM] |
| Cn1ncc([N+](=O)[O-])c1C(=O)N1CCOCC1 | – | -9.46% [at 2.29 µM] |
| COc1ccc(CCNC(=O)c2ccc3c(=O)n(Cc4ccco4)c(=S)[nH]c3c2)cc1OC | 0.631 µM (active) | – |
| Cc1cccc(C)c1NC(=O)COc1cccc(/C=N/NC(=O)C(=O)NCc2ccccc2)c1 | – | -17.9% |
| CC(C)C1NC(=S)N(Cc2ccccc2)C1=O (stereo not drawn) | 14.1 µM (active) | – |
| COc1ccc(NC(=O)N2CC[C@@]3(CCCN(C(C)=O)C3)C2)cc1 | – | -13.3% |
| c1ccc(-c2n[nH]c(-c3ccccc3)c2-c2nc3ccccc3[nH]2)cc1 | 2.24 µM (active) | – |
| Cc1c(C(c2cccc([N+](=O)[O-])c2O)c2c(C)n(C)n(-c3ccccc3)c2=O)c(=O)n(-c2ccccc2)n1C | – | -21.7% |
| O=C(NCCCN1CCN(c2cccc(Cl)c2)CC1)C1CCC(=O)N1Cc1ccccc1Cl (stereo not drawn) | – | -7.41% [at 2.29 µM] |
| Cc1cccc2c(SCC(=O)NCC3CCCO3)nc(-c3ccc(F)cc3)nc12 (stereo not drawn) | – | -23.2% |
| CC(=O)Nc1sc2c(c1C(N)=O)CCCC2 | – | -27.9% |
| CO[C@@H]1COC(=O)CC=C[C@@H](C)[C@@H]2C=C[C@@H](O)[C@@H](COC(=O)C/C=C\[C@H]1C)O2 | – | -26.7% [at 11.4 µM] |
| Clc1ccc([C@H](Cn2ccnc2)OCc2csc3c(Cl)cccc23)c(Cl)c1 | 0.794 µM (active) | – |
| CCOC(=O)c1ccc(NC(=O)C(=O)NCC2CCCO2)cc1 (stereo not drawn) | – | 25.4% |
| Nc1nc(=S)[nH]c2c1C1(CCCC1)Cc1ccccc1-2 | 20 µM (active) | – |
| CN(C)c1nc(-c2ccccc2C(F)(F)F)nc2ccccc12 | – | -23.4% |
| COc1ccc(Cc2c(N)nc(N)nc2N)cc1 | – | 6.23% |

| SMILES | AC50 | activity, negative = inhibition |
| --- | --- | --- |
| O=C(NC(=S)Nc1nc(-c2ccc(Br)cc2)cs1)c1cccnc1 | – | -14.3% [at 2.29 µM] |
| c1cncc(-c2nc(NCc3cccs3)c3ccccc3n2)c1 | 2 µM (active) | – |
| CCN(CC)c1ccc(/C=N/Nc2nc(C)cc(=O)[nH]2)cc1 | 14.1 µM (active) | – |
| O=C(c1n[nH]c(=O)c2ccccc12)N1CCN(C2c3ccccc3-c3ccccc32)CC1 | 11.2 µM (active) | – |
| O=C(Nc1ccccc1)N1CCSc2cc(Cl)ccc21 | – | -17.4% |
| CC(C)OCCCn1c(=S)[nH]c2ncccc2c1=O | – | -15.3% |
| C/C(=N\NC(=S)Nc1cccc(C)c1)c1ccccc1 | 8.91 µM (active) | – |
| O=C(c1cc(C(F)(F)F)cc(C(F)(F)F)c1)N1CCC2(CC1)CN(c1ncccn1)C2 | – | -23.6% |
| CCC(=O)c1ccc(OCC(O)CN2CCCCC2)cc1 (stereo not drawn) | inactive | – |
| Brc1ccc(-c2nnc(-c3ccccc3)c(N3CCSCC3)n2)cc1 | – | -22.4% |
| O=C(NC(NCc1ccccc1)C(Cl)(Cl)Cl)c1cccnc1 (stereo not drawn) | 12.6 µM (active) | – |
| COc1ccccc1C(=O)NCCn1cc(SCC(=O)Nc2nnc(C)s2)c2ccccc21 | 6.31 µM (active) | – |
| N/C(CC/C(N)=N/O)=N\O | – | -5.56% [at 11.4 µM] |
| CCN1CCC[C@@H]1CNC(=O)c1cc(S(N)(=O)=O)ccc1OC | – | -4.15% |
| Cc1ccc(C)c(NC(=O)C2CC3c4ccccc4C2c2ccccc23)c1 (stereo not drawn) | – | -27.2% [at 2.29 µM] |
| C[C@@H]1C(=O)N(C)C(=O)c2nc[nH]c21 | – | -3.89% |
| COc1ccccc1-c1ccc2ncnc(NCc3cccnc3)c2c1 | 0.631 µM (active) | – |
| O=C(O)c1ccc(C(=O)O)c(C(=O)O)c1.[NH-][C@@H]1CCCC[C@@H]1[NH-].[Pt] | – | 18.9% [at 11.4 µM] |
| COc1cccc(Nc2ncc3nc(-c4ccc(F)cc4)c(=O)n(C)c3n2)c1 | – | -16.2% |
| COc1cc(Cn2cnnn2)ccc1O | – | -9.86% |
| O=C(CN1CCN(S(=O)(=O)c2ccc(F)cc2)CC1)Nc1ccc(Cl)c(C(F)(F)F)c1 | 5.01 µM (active) | – |

| SMILES | AC50 | activity, negative = inhibition |
| --- | --- | --- |
| O=C(COC(=O)c1cccnc1Cl)c1ccccc1 | – | -13.3% |
| Cc1cc(C)c(C#N)c(SCc2cc3c(cc2Cl)OCO3)n1 | 3.98 µM (active) | – |
| C=C1C=C(Br)C2(OCCCO2)[C@H]2OC12 (stereo partly drawn) | – | -14.7% [at 11.4 µM] |
| CCOc1ccc(-c2nn(-c3ccccc3)cc2/C=C2\SC(N)=NC2=O)cc1C | – | 0.0129% |
| CC(=O)N=c1sccn1CC(=O)c1ccc([N+](=O)[O-])cc1 | 4.47 µM (active) | – |
| Cc1ccc(NC(=O)CSCC(=O)Nc2ccc(N3CCOCC3)c(Cl)c2)cc1 | 3.55 µM (active) | – |
| O=C(O)CCCCCCCC(=O)O | – | 0.705% |
| Cn1c(=O)c2c3c(sc2n2cnnc12)CCC3 | – | 10.9% [at 2.29 µM] |
| CS(=O)(=O)N1CCC2(CCCN(c3ncccn3)C2)CC1 | – | -23.3% |
| Cc1ccc(NC(=O)N/C=C/c2ccc(Cl)cc2)cc1 | 0.0501 µM (active) | – |
| O=C(c1ccccc1)[C@H](Nc1ccc2ccccc2c1)c1ccccc1 | 3.16 µM (active) | – |
| CSc1ccc(C#N)cc1NC(=O)c1cccc(Cl)c1 | 25.1 µM (active) | – |
| CC(C)n1nnnc1SCC(=O)NCc1ccc2c(c1)OCO2 | 0.891 µM (active) | – |
| O=S(=O)(c1cnccc1N1CCN(/N=C/c2ccccc2)CC1)N1CCCCC1 | 0.891 µM (active) | – |
| COc1ccccc1N1CCN(c2nc3c(C)cccn3c(=O)c2C=O)CC1 | 15.8 µM (active) | – |
| CCN1CCN(c2nc(C)c3c(n2)CCCC3=O)CC1 | – | 11.2% |
| Fc1ccc(C(OCCCc2cnc[nH]2)c2ccc(F)cc2)cc1 | 0.794 µM (active) | – |
| Cc1sc2ncnc(OCC(=O)NC(C)C)c2c1C | – | 0.697% [at 11.4 µM] |
| CCCCNC(=S)NNC(=O)CCn1nc(C)c(Br)c1C | 4.47 µM (active) | – |
| NS(=O)(=O)c1cc(Br)c(N=Nc2ccc(O)c3ncccc23)c(Br)c1 | – | -8.46% [at 11.4 µM] |
| CCCn1nnnc1-c1cc(Cl)cc(Cl)c1 | – | 29.9% [at 2.29 µM] |
